Laboratory results as given in PubChem BioAssay (EPA / NIEHS).
Inconclusive results are not listed. Activity calls are given as the source filed them. The calls were made as follows: active = hit-call score of the fitted dose curve at least 0.9, where 1 is the maximum; inconclusive = response in the unintended direction; inactive = score below 0.9.

Each compound was assayed against human Phosphodiesterase 10 (PDE10), PDE10A (gene 10846) (UniProt Q9Y233) (assay: NVS_ENZ_hPDE10: NovaScreen (NVS) Enzymatic Assay for human Phosphodiesterase 10 (PDE10) (AID 2283195)).
Chain of human Phosphodiesterase 10 (PDE10), PDE10A (gene 10846) (Q9Y233 whole entry, looked up): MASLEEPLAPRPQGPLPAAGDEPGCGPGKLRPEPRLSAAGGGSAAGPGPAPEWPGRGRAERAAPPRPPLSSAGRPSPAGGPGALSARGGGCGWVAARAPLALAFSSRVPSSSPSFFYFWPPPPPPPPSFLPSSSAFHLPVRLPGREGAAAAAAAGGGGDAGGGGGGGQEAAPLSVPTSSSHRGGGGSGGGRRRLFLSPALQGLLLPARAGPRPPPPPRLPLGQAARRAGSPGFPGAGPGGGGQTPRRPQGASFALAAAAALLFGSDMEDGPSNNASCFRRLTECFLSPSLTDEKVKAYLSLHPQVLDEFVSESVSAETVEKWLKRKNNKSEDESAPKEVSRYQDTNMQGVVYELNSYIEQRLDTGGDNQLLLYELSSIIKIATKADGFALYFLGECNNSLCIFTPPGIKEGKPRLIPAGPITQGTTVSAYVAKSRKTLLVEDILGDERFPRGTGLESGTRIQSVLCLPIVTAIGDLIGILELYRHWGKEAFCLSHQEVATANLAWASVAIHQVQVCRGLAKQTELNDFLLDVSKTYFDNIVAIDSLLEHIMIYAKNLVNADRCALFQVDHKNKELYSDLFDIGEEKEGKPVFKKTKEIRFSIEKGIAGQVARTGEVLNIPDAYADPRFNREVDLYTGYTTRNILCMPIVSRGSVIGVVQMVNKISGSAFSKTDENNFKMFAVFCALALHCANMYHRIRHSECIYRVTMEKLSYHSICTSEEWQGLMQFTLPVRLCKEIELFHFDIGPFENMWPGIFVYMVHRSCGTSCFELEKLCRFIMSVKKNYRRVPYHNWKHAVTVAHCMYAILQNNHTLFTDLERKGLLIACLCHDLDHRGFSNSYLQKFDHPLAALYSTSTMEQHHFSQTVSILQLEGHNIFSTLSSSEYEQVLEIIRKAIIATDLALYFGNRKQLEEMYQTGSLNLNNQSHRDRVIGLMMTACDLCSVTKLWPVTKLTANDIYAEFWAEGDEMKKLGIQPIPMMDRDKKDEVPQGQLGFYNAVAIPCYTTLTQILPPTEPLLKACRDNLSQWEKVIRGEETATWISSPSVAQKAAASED
In short: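 Fluorescence readout after mobility-shift separation of substrate and product, 1 h reaction with recombinant human enzyme. Single-concentration duplicates at 25 uM, then concentration-response up to 50 uM for chemicals reaching threshold; DMSO baseline.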
O=[N+]([O-])c1cc(Cl)ccc1Cl was tested, and the outcome was “inactive”.
With CC(Cl)CN(C)C (stereo unspecified) the outcome was “inactive”.
Cc1ccc2c(c1N)C(=O)c1ccccc1C2=O was tested, and the AC50 was 5.53 µM (active).
For Cc1cc(C)c(C(=O)P(=O)(c2ccccc2)c2ccccc2)c(C)c1, the AC50 was 0.687 µM (active).
With N#C/C=C/c1ccccc1 the outcome was “inactive”.

These compounds were tested against human Phosphoinositide 3-kinase alpha (PI3Ka), PIK3CA (gene 5290) (UniProt P42336) (assay: NVS_ENZ_hPI3Ka: NovaScreen (NVS) Enzymatic Assay for human Phosphoinositide 3-kinase alpha (PI3Ka) (AID 2283196)).
Chain of human Phosphoinositide 3-kinase alpha (PI3Ka), PIK3CA (gene 5290) (P42336 whole entry, looked up): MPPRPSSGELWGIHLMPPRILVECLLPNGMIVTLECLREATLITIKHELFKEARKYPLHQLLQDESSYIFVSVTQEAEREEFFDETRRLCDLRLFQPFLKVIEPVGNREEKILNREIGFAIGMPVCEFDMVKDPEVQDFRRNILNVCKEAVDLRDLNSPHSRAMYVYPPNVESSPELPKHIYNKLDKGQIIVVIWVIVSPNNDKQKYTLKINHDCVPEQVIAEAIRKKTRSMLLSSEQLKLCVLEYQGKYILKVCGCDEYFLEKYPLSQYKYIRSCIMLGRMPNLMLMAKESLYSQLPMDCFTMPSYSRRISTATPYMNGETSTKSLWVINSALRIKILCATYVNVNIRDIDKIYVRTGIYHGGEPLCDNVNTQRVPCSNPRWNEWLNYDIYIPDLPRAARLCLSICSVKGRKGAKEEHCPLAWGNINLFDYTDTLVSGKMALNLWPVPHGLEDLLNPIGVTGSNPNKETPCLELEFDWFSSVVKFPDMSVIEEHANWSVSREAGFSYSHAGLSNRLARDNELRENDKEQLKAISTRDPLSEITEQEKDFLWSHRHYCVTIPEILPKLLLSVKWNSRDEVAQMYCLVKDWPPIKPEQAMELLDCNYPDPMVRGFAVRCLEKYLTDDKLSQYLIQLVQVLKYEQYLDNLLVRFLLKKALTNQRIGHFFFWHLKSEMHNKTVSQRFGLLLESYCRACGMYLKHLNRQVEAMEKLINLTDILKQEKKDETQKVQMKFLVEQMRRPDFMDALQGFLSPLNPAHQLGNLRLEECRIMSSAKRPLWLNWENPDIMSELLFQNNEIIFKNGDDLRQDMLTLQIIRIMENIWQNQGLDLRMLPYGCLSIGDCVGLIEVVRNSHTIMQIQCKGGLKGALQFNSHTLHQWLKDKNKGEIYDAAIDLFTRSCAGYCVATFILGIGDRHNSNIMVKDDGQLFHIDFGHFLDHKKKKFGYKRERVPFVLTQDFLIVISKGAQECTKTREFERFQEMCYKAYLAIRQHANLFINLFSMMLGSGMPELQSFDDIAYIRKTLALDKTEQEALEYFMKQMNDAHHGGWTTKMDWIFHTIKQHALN
In short: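 Fluorescence/mobility-shift readout of substrate conversion by recombinant enzyme, 1 h post-dosing. Primary screen in duplicate at 25 uM; actives (e.g. ≥30% inhibition) retested in singleton concentration-response, top concentration 50 uM.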
With ClC1=C(Cl)C2(Cl)C3C(Cl)C(Cl)CC3C1(Cl)C2(Cl)Cl (stereo unspecified) the outcome was “inactive”.
With CC1(C)CN=C(NN=C(/C=C/c2ccc(C(F)(F)F)cc2)/C=C/c2ccc(C(F)(F)F)cc2)NC1 the AC50 was 14.1 µM (active).
For CSC(C)(C)C=NO, the outcome was “inactive”.
For CCCCN(CCCC)N=O, the outcome was “inactive”.
With Cc1ccc2c(c1N)C(=O)c1ccccc1C2=O the outcome was “inactive”.

The compounds below were run against Serine/threonine-protein phosphatase PP1-alpha catalytic subunit (Homo sapiens) (UniProt P62136) (assay: NVS_ENZ_hPPP1CA: NovaScreen (NVS) Enzymatic Assay for human Protein Phosphatase 1 Aatalytic subunit Alpha (PPP1CA) (AID 2283200)).
Chain of Serine/threonine-protein phosphatase PP1-alpha catalytic subunit (Homo sapiens) (P62136 whole entry, looked up): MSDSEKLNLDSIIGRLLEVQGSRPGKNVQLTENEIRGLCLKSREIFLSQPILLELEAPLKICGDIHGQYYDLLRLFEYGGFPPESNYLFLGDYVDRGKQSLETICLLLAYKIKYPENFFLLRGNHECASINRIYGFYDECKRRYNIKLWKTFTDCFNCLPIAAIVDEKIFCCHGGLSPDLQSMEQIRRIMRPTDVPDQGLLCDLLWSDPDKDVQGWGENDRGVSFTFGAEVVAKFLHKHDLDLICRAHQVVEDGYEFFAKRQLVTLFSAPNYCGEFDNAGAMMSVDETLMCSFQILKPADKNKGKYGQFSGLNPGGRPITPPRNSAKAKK
In short: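 Chemicals were first screened in duplicate at 25 uM, and those passing threshold (e.g. 30% inhibition) were run as concentration series to 50 uM. Cell-free recombinant protein, 1.33 h read, fluorescent substrate/product mobility-shift detection, normalised to DMSO.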
With CCOC(=O)c1ccccc1C(=O)OCC the outcome was “inactive”.
For CC(C)(C)c1ccc(O)cc1, the outcome was “inactive”.
CC(C)(C)OOC(C)(C)C was tested, and the outcome was “inactive”.

These compounds were tested against Tyrosine-protein phosphatase non-receptor type 11 (Homo sapiens) (UniProt Q06124) (assay: NVS_ENZ_hPTPN11: NovaScreen (NVS) Enzymatic Assay for human Protein Tyrosine Phosphatase Non-receptor Type 11 (PTPN11) (AID 2283202)).
Chain of Tyrosine-protein phosphatase non-receptor type 11 (Homo sapiens) (Q06124 whole entry, looked up): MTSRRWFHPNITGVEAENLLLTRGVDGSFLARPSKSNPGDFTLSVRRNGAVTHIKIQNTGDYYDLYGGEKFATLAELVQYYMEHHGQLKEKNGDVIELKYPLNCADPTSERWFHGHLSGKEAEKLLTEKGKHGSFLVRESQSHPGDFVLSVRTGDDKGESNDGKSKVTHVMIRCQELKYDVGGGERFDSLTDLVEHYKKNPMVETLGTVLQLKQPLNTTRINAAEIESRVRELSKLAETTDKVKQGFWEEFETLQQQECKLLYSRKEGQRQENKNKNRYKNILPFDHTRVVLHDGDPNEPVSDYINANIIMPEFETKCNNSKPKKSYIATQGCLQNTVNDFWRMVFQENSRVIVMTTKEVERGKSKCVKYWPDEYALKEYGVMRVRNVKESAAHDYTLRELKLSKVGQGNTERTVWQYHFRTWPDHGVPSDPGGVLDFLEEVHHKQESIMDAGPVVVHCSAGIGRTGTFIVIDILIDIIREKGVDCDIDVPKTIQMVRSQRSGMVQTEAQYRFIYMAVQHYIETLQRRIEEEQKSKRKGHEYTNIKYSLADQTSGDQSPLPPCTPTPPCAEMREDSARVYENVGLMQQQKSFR
In short: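 Compounds first tested in duplicate at 25 uM; those reaching ~30% inhibition rerun in singleton concentration-response, top 50 uM. Phosphatase activity measured after 0.5 h by fluorescence with mobility-shift separation, relative to DMSO.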
CC1(C)CN=C(NN=C(/C=C/c2ccc(C(F)(F)F)cc2)/C=C/c2ccc(C(F)(F)F)cc2)NC1 was tested, and the AC50 was 13.4 µM (active).
In the case of O=c1ssc(Cl)c1Cl, the outcome is reported as “inactive”.
CC(C)(C)OOC(C)(C)C was tested, and the outcome was “inactive”.

Each compound was assayed against Tyrosine-protein phosphatase non-receptor type 12 (Homo sapiens) (UniProt Q05209) (assay: NVS_ENZ_hPTPN12: NovaScreen (NVS) Enzymatic Assay for human Protein Tyrosine Phosphatase Non-receptor Type 12 (PTPN12) (AID 2283204)).
Chain of Tyrosine-protein phosphatase non-receptor type 12 (Homo sapiens) (Q05209 whole entry, looked up): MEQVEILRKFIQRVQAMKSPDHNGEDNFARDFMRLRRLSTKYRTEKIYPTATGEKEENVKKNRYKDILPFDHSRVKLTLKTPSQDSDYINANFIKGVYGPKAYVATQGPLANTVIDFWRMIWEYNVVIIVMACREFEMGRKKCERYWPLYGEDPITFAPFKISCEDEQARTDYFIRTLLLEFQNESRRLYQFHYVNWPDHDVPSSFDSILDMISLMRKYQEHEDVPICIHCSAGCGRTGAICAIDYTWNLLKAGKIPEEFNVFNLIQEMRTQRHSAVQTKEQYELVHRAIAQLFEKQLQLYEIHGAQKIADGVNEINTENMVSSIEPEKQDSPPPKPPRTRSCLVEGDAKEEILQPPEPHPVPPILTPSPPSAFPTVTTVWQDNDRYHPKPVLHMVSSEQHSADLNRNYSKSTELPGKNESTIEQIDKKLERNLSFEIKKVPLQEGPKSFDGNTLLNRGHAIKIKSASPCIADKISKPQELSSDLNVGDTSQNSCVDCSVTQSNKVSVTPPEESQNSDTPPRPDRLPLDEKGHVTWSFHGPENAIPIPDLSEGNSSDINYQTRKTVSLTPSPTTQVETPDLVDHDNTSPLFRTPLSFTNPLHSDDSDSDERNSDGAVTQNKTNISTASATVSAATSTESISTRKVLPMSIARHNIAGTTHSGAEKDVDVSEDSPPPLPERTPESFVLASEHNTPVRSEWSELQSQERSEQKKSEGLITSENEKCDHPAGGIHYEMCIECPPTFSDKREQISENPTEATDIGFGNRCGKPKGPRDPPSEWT
In short: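 Single-concentration duplicates (25 uM) preceded singleton concentration-response up to 50 uM for chemicals passing threshold. Cell-free recombinant PTPN12 activity was read 1.33 h after dosing via fluorescence after mobility-shift separation; loss of signal versus DMSO.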
For ClC1=C(Cl)C2(Cl)C3C(Cl)C(Cl)CC3C1(Cl)C2(Cl)Cl (stereo unspecified), the outcome was “inactive”.
For O=P1(N(CCCl)CCCl)NCCCO1 (stereo unspecified), the outcome was “inactive”.
In the case of O=c1ssc(Cl)c1Cl, the outcome is reported as “inactive”.
CC(C)(C)OOC(C)(C)C was tested, and the outcome was “inactive”.
With O=C(O)C(Cl)Cl the outcome was “inactive”.
